± gives the standard deviation of the averaged measurements.
What was measured:
[1] = tested on: CLZ3 (HCA2 human fibroblast dual HR-NHEJ reporter); test: NHEJ repair efficiency (GFP+ cells) relative to control (log10 fold); higher = more non-homologous end joining; settings: 5 µM; doxycycline 0.5 ug/mL
[2] = tested on: CLZ3 (HCA2 human fibroblast dual HR-NHEJ reporter); test: HR repair efficiency (tdTomato+ cells) relative to control (log10 fold); higher = more homologous recombination; settings: 5 µM; doxycycline 0.5 ug/mL
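Throughout, for HR repair efficiency (tdTomato+ cells) relative to control: compound given one day before doxycycline, which switches on I-SceI endonuclease expression to create double-strand breaks within the integrated reporter.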
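Throughout, for NHEJ repair efficiency (GFP+ cells) relative to control: compound given one day ahead of doxycycline, which switches on I-SceI endonuclease to cut the chromosomally integrated reporter and create DSBs.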

Row | SMILES | NHEJ repair efficiency (log10) [1] | HR repair efficiency (log10) [2]
1 | COc1cc(/C=C/c2ccc(O)cc2)cc(OC)c1 [Pterostilbene] | 0.127 | 0.242
2 | COc1cc2c(cc1OC)[C@@H]1Cc3ccc(OC)c(OC)c3CN1CC2 [Tetrahydropalmatine] | -0.0787 | 0.0375
3 | C/C=C1\[C@H]2C=C(C)C[C@]1(N)c1ccc(=O)[nH]c1C2 [Huperzine-A] | 0.0591 | 0.0391
4 | COc1c2ccoc2cc2oc(=O)ccc12 [Bergapten] | -0.153 | 0.125
5 | OC[C@H]1O[C@@H](Oc2cc(O)cc(/C=C/c3ccc(O)cc3)c2)[C@H](O)[C@@H](O)[C@@H]1O [Polydatin] | 0.036 | 0.288
6 | C[N+](C)(C)[C@H](Cc1c[nH]c2ccccc12)C(=O)[O-] [Hypaphorine] | 0.0288 | -0.124
7 | COC(=O)c1c2c(c3ccccc3c1O)OC(C)(C)C=C2 [Rubimaillin] | 0.0202 | -0.0243
8 | O=C(/C=C/c1ccc(O[C@@H]2O[C@H](CO)[C@@H](O)[C@H](O)[C@H]2O)cc1)c1ccc(O)cc1O [Isoliquiritoside] | -0.17 | -0.232
9 | COc1cc(CNC(=O)CCCC/C=C/C(C)C)ccc1O [Capsaicin] | -0.0748 | -0.0984
10 | O=c1c(O[C@@H]2O[C@H](CO)[C@@H](O)[C@H](O)[C@H]2O)c(-c2ccc(O)cc2)oc2cc(O)cc(O)c12 [Astragalin] | -0.0677 | 0.0112
11 | CC1(C)C2CCC1(C)C(O)C2 (stereo not drawn) [Borneol] | 0.0116 ± 0.059 | 0.0372 ± 0.12
12 | C/C=C/c1cc(OC)c2c(c1)[C@H](C)[C@@H](c1ccc3c(c1)OCO3)O2 [Licarin B] | 0.0776 | 0.192
13 | O=C(O)c1cc(O)c(O)c(O)c1 [Gallic acid] | 0.0481 | -0.11
14 | COc1ccc(-c2cc(=O)c3c(O)c(OC)c(O)c(OC)c3o2)cc1 [Nevadensin] | -0.111 | 0.0179
15 | CC1(C)CC[C@]2(C(=O)O)CCC3=C([C@@H](CCl)C[C@@H]4[C@@]5(C)C[C@H](O)[C@H](O)[C@@](C)(C(=O)O)[C@@H]5CC[C@@]34C)[C@@H]2C1 [Tenuigenin] | 0.0402 | 0.0517
16 | NCCCC(=O)O [g-Aminobutyric acid] | 0.0698 | 0.0647
17 | Cn1c(=O)c2c(ncn2C)n(C)c1=O [Caffeine] | 0.103 | 0.0527
18 | C/C=C\c1ccc(OC)cc1 [cis-Anethol] | 0.133 | 0.0605
19 | COc1ccc(-c2cc(=O)c3c(O)cc(O[C@@H]4O[C@H](CO[C@@H]5O[C@@H](C)[C@H](O)[C@@H](O)[C@H]5O)[C@@H](O)[C@H](O)[C@H]4O)cc3o2)cc1O [Diosmin] | -0.157 | -0.0408
20 | COc1ccccc1 [Anisole] | 0.105 | 0.043
21 | COc1ccc2cc1Oc1ccc(cc1)C[C@H]1c3cc(c(OC)cc3CCN1C)Oc1c(OC)c(OC)cc3c1[C@H](C2)N(C)CC3 [Tetrandrine] | 0.294 | -0.328
22 | C[C@@]12C[C@@]3(O)O[C@@H](O1)[C@]1(COC(=O)c4ccc(O)cc4)[C@@H]3C[C@]12O[C@@H]1O[C@H](CO)[C@@H](O)[C@H](O)[C@H]1O [Oxypaeoniflorin] | 0.00873 | 0.0237
23 | OCCc1ccc(O)c(O)c1 [Hydroxytyrosol] | 0.0571 | 0.228
24 | CCOC(=O)c1c(C(=O)OCC)c(O)c2ccccc2c1O [Rubidate] | 0.0573 | 0.128
25 | C/C=C1/[C@H](O[C@@H]2O[C@H](CO)[C@@H](O)[C@H](O)[C@H]2O)OC=C(C(=O)OC)[C@H]1CC(=O)OCCc1ccc(O)c(O)c1 [Oleuropein] | 0.0183 | 0.0478
26 | CC(C)C(C)C(O)C(O)C(C)C1CCC2C3COC(=O)C4CC(O)C(O)CC4(C)C3CCC12C (stereo not drawn) [Brassinolide] | -0.122 | -0.073
27 | COc1c2ccoc2c(OC[C@@H](O)C(C)(C)O)c2oc(=O)ccc12 [Byakangelicin] | 0.0236 | -0.0476
28 | C[C@]1(O)C[C@@H](O)[C@]2(O)C=CO[C@@H](O[C@H]3O[C@H](CO)[C@@H](O)[C@H](O)[C@H]3O)[C@@H]21 [Harpagide] | 0.0851 | -0.126
29 | CC(C)=CCC[C@](C)(O[C@@H]1O[C@H](CO[C@@H]2O[C@H](CO)[C@@H](O)[C@H](O)[C@H]2O)[C@@H](O)[C@H](O)[C@H]1O)[C@H]1CC[C@]2(C)[C@@H]1[C@H](O)C[C@@H]1[C@@]3(C)CC[C@H](O[C@@H]4O[C@H](CO)[C@@H](O)[C@H](O)[C@H]4O[C@@H]4O[C@H](CO)[C@@H](O)[C@H](O)[C@H]4O)C(C)(C)[C@@H]3CC[C@]12C [Ginsenoside Rb1] | 0.0709 | 0.217

Reference: the supplement of paper PMC7380943
